Where “and” joins values, the source holds several entries; their conditions need not be identical. Equal values may be shown once. Calls of active or inactive are those of the source. How the source made its calls: active means hit-call score of the fitted dose curve at least 0.9, where 1 is the maximum; inactive means score below 0.9.

This passage reports AC50 and outcome results from PubChem BioAssay (EPA / NIEHS).

Read-out in one assay: Interleukin 6 (IL6), IL6 (gene 3569)
Description: LTEA_HepaRG_IL6: Life Technologies and Expression Analysis (LTEA) Assay for Interleukin 6 (IL6) using HepaRG (AID 2283509). The following applies: mRNA level, 48 h; actives raise or lower the signal. An outline of the steps: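 qRT-PCR read-out of IL6 transcript, normalized to three housekeeping genes, after 48 h chemical exposure of HepaRG cells; 8-point half-log series, top 100 uM, 0.5% DMSO vehicle. Bidirectional curve fitting against DMSO baseline.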
In the case of `Cc1nn(C)c(Oc2ccccc2)c1C=NOCc1ccc(C(=O)OC(C)(C)C)cc1`, the AC50 is 5.23 µM (active).
As for `CCCCOCCOCCOCc1cc2c(cc1CCC)OCO2`, the outcome was inactive.
Take `S=C(S)NCCNC(=S)S.[Mn+2].[S-]C([S-])=NCCN=C([S-])[S-].[Zn+2]`: the AC50 was 1.73 µM (active) and 1.92 µM (active) and 2.15 µM (active).
Take `CCOC(=O)C(C)Oc1ccc(Oc2nc3ccc(Cl)cc3o2)cc1` (stereo not drawn): the result was inactive.
Same read-out and setting: the value for `CCOC(=O)COc1cc(-n2ncc(C(F)(F)F)c(C)c2=O)c(F)cc1Cl` was “inactive”; that for `CSC(=O)c1cccc2nnsc12` was “inactive”.
The same measure, in the same setting: for `O=C(O)c1ccccc1` the value was “inactive”; for `CCCCOC(=O)[C@@H](C)Oc1ccc(Oc2ccc(C(F)(F)F)cn2)cc1`, “inactive”.
As for `CCCOC(=O)c1ccc(C(=O)OCCC)nc1`, the result was inactive.
On the same count and under the same terms, the value for `CC(=O)S[C@@H]1CC2=CC(=O)CC[C@]2(C)[C@H]2CC[C@@]3(C)[C@@H](CC[C@@]34CCC(=O)O4)[C@H]12` was “inactive”.
Same read-out and setting: the value for `CC(C)CCCCCCc1ccc(O)cc1` was “inactive”; that for `CCC(C)OC(=O)N1CCCCC1CCO` (stereo not drawn) was “inactive”; that for `OB(O)O` was “inactive”.
Same read-out and setting: the value for `C[C@]12C[C@H](O)[C@H]3[C@@H](CCC4=CC(=O)CC[C@@]43C)[C@@H]1CC[C@@H]2C(=O)CO` was “inactive”.
Consider `CC(C)(C)[C@@H](O)[C@@H](Cc1ccc(Cl)cc1)n1cncn1`, for which the result was inactive.
On the same count and under the same terms, the value for `CCCCCOC(=O)COc1cc(N2C(=O)C3=C(CCCC3)C2=O)c(F)cc1Cl` was “inactive”; that for `CC(C)(c1ccc(O)cc1)c1ccc(O)cc1` was “inactive”.
With `C=CCOC(Cn1ccnc1)c1ccc(Cl)cc1Cl` (stereo not drawn), the AC50 was 73.7 µM (active).
With `c1ccc(Nc2ccccc2)cc1`, the call was inactive.
For the molecule `O=C(Nc1ccc([N+](=O)[O-])cc1Cl)c1cc(Cl)ccc1O`, the AC50 is 3.29 µM (active).
On to `CCN(Cc1c(F)cccc1Cl)c1c([N+](=O)[O-])cc(C(F)(F)F)cc1[N+](=O)[O-]`, for which the molecule was called inactive.
In the case of `C[C@]12CC[C@@H]3c4ccc(O)cc4C[C@@H](CCCCCCCCCS(=O)CCCC(F)(F)C(F)(F)F)[C@H]3[C@@H]1CC[C@@H]2O` (stereo partly drawn), the AC50 is 13.9 µM (active).
Regarding `C#CCOC(=O)[C@@H](C)Oc1ccc(Oc2ncc(Cl)cc2F)cc1`, the outcome was inactive.
For the molecule `S=C([S-])NCCNC(=S)[S-].[Mn+2]`, the AC50 is 5.31 µM (active).
In the case of `CN(C)C(=O)Nc1ccc(Cl)c(Cl)c1`, the molecule was called inactive.
`CCN(CC)C(=O)c1cccc(C)c1`: the call was inactive.

Read-out in another assay: Interleukin 6 Receptor (IL6R), IL6R (gene 3570)
Description: LTEA_HepaRG_IL6R: Life Technologies and Expression Analysis (LTEA) Assay for Interleukin 6 Receptor (IL6R) using HepaRG (AID 2283510).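 On AC50: differentiated human HepaRG liver cells in serum-free induction medium; TaqMan qRT-PCR signal normalized to ACTB GAPDH and POLR2A housekeeping genes.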 The following applies: mRNA level, 48 h; actives raise or lower the signal. In a few lines: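 HepaRG, 48 h exposure, 8-pt half-log series, top 100 uM, 0.5% DMSO vehicle, duplicates. Read-out: TaqMan qRT-PCR of IL6R transcript, housekeeping-gene normalized. Gain or loss fitted relative to DMSO baseline.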
For the molecule `Cc1nn(C)c(Oc2ccccc2)c1C=NOCc1ccc(C(=O)OC(C)(C)C)cc1`, the AC50 is 1.28 µM (active).
On to `CCCCOCCOCCOCc1cc2c(cc1CCC)OCO2`, for which the call was inactive.
Turning to `S=C(S)NCCNC(=S)S.[Mn+2].[S-]C([S-])=NCCN=C([S-])[S-].[Zn+2]`, the AC50 was 1.55 µM (active) and 1.5 µM (active) and 1.32 µM (active).
Take `CCOC(=O)C(C)Oc1ccc(Oc2nc3ccc(Cl)cc3o2)cc1` (stereo not drawn): the molecule was called inactive.
The same measure, in the same setting: for `CCOC(=O)COc1cc(-n2ncc(C(F)(F)F)c(C)c2=O)c(F)cc1Cl` the value was “inactive”.
The same measure, in the same setting: the value for `CSC(=O)c1cccc2nnsc12` was “inactive”; that for `O=C(O)c1ccccc1` was “inactive”; that for `CCCCOC(=O)[C@@H](C)Oc1ccc(Oc2ccc(C(F)(F)F)cn2)cc1` was “inactive”.
Same read-out and setting: the value for `CCCOC(=O)c1ccc(C(=O)OCCC)nc1` was “inactive”.
As for `CC(=O)S[C@@H]1CC2=CC(=O)CC[C@]2(C)[C@H]2CC[C@@]3(C)[C@@H](CC[C@@]34CCC(=O)O4)[C@H]12`, the AC50 was 63.3 µM (active).
For the molecule `CC(C)CCCCCCc1ccc(O)cc1`, the outcome was inactive.
On the same count and under the same terms, for `CCC(C)OC(=O)N1CCCCC1CCO` (stereo not drawn) the value was “inactive”; for `OB(O)O`, “inactive”; for `C[C@]12C[C@H](O)[C@H]3[C@@H](CCC4=CC(=O)CC[C@@]43C)[C@@H]1CC[C@@H]2C(=O)CO`, “inactive”.
On the same count and under the same terms, for `CC(C)(C)[C@@H](O)[C@@H](Cc1ccc(Cl)cc1)n1cncn1` the value was “inactive”.
Same read-out and setting: the value for `CCCCCOC(=O)COc1cc(N2C(=O)C3=C(CCCC3)C2=O)c(F)cc1Cl` was “inactive”; that for `CC(C)(c1ccc(O)cc1)c1ccc(O)cc1` was “inactive”.
With `C=CCOC(Cn1ccnc1)c1ccc(Cl)cc1Cl` (stereo not drawn), the AC50 was 12.7 µM (active).
`c1ccc(Nc2ccccc2)cc1`: the molecule was classed as inactive.
As to `O=C(Nc1ccc([N+](=O)[O-])cc1Cl)c1cc(Cl)ccc1O`, the AC50 is 2.13 µM (active).
As to `CCN(Cc1c(F)cccc1Cl)c1c([N+](=O)[O-])cc(C(F)(F)F)cc1[N+](=O)[O-]`, the call was inactive.
On to `C[C@]12CC[C@@H]3c4ccc(O)cc4C[C@@H](CCCCCCCCCS(=O)CCCC(F)(F)C(F)(F)F)[C@H]3[C@@H]1CC[C@@H]2O` (stereo partly drawn), for which the AC50 is 24.3 µM (active).
As for `C#CCOC(=O)[C@@H](C)Oc1ccc(Oc2ncc(Cl)cc2F)cc1`, the call was inactive.
Regarding `S=C([S-])NCCNC(=S)[S-].[Mn+2]`, the AC50 is 3.93 µM (active).
As for `CN(C)C(=O)Nc1ccc(Cl)c(Cl)c1`, the result was inactive.
As to `CCN(CC)C(=O)c1cccc(C)c1`, the outcome was inactive.

Read-out in a further assay: Potassium channel subfamily K member 1 (KCNK1), KCNK1 (gene 3775)
Description: LTEA_HepaRG_KCNK1: Life Technologies and Expression Analysis (LTEA) Assay for Potassium channel subfamily K member 1 (KCNK1) using HepaRG (AID 2283511). The following applies: mRNA level, 48 h; actives raise or lower the signal. In a few lines: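 HepaRG, 48 h exposure, 8-pt half-log series top 100 uM, 0.5% DMSO vehicle, duplicates. Readout: KCNK1 transcript by qRT-PCR (Fluidigm array), housekeeping-normalized; bidirectional curve fit relative to DMSO baseline.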
Consider `Cc1nn(C)c(Oc2ccccc2)c1C=NOCc1ccc(C(=O)OC(C)(C)C)cc1`, for which the AC50 is 12.9 µM (active).
As to `CCCCOCCOCCOCc1cc2c(cc1CCC)OCO2`, the outcome was inactive.
Same read-out and setting: the value for `S=C(S)NCCNC(=S)S.[Mn+2].[S-]C([S-])=NCCN=C([S-])[S-].[Zn+2]` was “inactive”; that for `CCOC(=O)C(C)Oc1ccc(Oc2nc3ccc(Cl)cc3o2)cc1` (stereo not drawn) was “inactive”; that for `CCOC(=O)COc1cc(-n2ncc(C(F)(F)F)c(C)c2=O)c(F)cc1Cl` was “inactive”.
Take `CSC(=O)c1cccc2nnsc12`: the molecule was classed as inactive.
Same read-out and setting: the value for `O=C(O)c1ccccc1` was “inactive”; that for `CCCCOC(=O)[C@@H](C)Oc1ccc(Oc2ccc(C(F)(F)F)cn2)cc1` was “inactive”; that for `CCCOC(=O)c1ccc(C(=O)OCCC)nc1` was “inactive”.
The same measure, in the same setting: the value for `CC(=O)S[C@@H]1CC2=CC(=O)CC[C@]2(C)[C@H]2CC[C@@]3(C)[C@@H](CC[C@@]34CCC(=O)O4)[C@H]12` was “inactive”; that for `CC(C)CCCCCCc1ccc(O)cc1` was “inactive”.
Still for that read-out and setting: the value for `CCC(C)OC(=O)N1CCCCC1CCO` (stereo not drawn) was “inactive”; that for `OB(O)O` was “inactive”; that for `C[C@]12C[C@H](O)[C@H]3[C@@H](CCC4=CC(=O)CC[C@@]43C)[C@@H]1CC[C@@H]2C(=O)CO` was “inactive”.
In the case of `CC(C)(C)[C@@H](O)[C@@H](Cc1ccc(Cl)cc1)n1cncn1`, the result was inactive.
For the molecule `CCCCCOC(=O)COc1cc(N2C(=O)C3=C(CCCC3)C2=O)c(F)cc1Cl`, the molecule was classed as inactive.
Still for that read-out and setting: the value for `CC(C)(c1ccc(O)cc1)c1ccc(O)cc1` was “inactive”.
As for `C=CCOC(Cn1ccnc1)c1ccc(Cl)cc1Cl` (stereo not drawn), the AC50 is 50 µM (active).
Regarding `c1ccc(Nc2ccccc2)cc1`, the molecule was called inactive.
Take `O=C(Nc1ccc([N+](=O)[O-])cc1Cl)c1cc(Cl)ccc1O`: the AC50 is 4.02 µM (active).
As to `CCN(Cc1c(F)cccc1Cl)c1c([N+](=O)[O-])cc(C(F)(F)F)cc1[N+](=O)[O-]`, the molecule was classed as inactive.
As for `C[C@]12CC[C@@H]3c4ccc(O)cc4C[C@@H](CCCCCCCCCS(=O)CCCC(F)(F)C(F)(F)F)[C@H]3[C@@H]1CC[C@@H]2O` (stereo partly drawn), the AC50 was 0.0883 µM (active).
On to `C#CCOC(=O)[C@@H](C)Oc1ccc(Oc2ncc(Cl)cc2F)cc1`, for which the outcome was inactive.
The same measure, in the same setting: the value for `S=C([S-])NCCNC(=S)[S-].[Mn+2]` was “inactive”.
Still for that read-out and setting: for `CN(C)C(=O)Nc1ccc(Cl)c(Cl)c1` the value was “inactive”.
The same measure, in the same setting: the value for `CCN(CC)C(=O)c1cccc(C)c1` was “inactive”.

For orientation: AC50 means the concentration giving half of the maximal activity seen.
